Measurements taken from PubChem BioAssay AID651803 (National Center for Advancing Translational Sciences (NCATS), 2012).
Out of some 1,200 compounds screened, fewer than 10 were called active. Calls come from the whole dose curve; as a rule, active = well fitted curve in the direction sought with a large enough effect; inconclusive = small, poorly fitted or top-dose-only effect, or another doubt; inactive = no such curve, though single readings can be large or run the other way. Not all results are given here.

What follows are compounds tested against Transcriptional regulator ERG (Homo sapiens) (UniProt P11308) (assay: qHTS for Small Molecule Inhibitors of the ERG Ets/DNA interaction: TR assay against cherry picks). Details: ERG Ets domain-DNA fluorescence polarization, Texas red probe; series mostly up to 154 µM.
Chain of Transcriptional regulator ERG (Homo sapiens) (P11308 whole entry, looked up, the tested form may be a part): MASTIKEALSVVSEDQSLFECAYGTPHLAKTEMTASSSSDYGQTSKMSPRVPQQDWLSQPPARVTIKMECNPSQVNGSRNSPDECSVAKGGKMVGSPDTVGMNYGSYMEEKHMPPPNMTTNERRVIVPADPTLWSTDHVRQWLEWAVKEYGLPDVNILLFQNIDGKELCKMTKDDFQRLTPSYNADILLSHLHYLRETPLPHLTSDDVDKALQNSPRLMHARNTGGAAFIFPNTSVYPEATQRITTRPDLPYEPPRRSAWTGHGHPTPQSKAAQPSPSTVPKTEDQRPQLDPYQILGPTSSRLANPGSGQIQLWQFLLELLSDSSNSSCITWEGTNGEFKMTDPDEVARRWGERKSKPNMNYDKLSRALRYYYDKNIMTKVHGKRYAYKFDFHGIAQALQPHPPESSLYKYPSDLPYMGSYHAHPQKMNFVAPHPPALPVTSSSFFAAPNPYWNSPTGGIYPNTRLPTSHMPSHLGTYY
Excerpt: The Ets family of proteins is a family of ~30 conserved transcription factors defined by the presence of an ~85 amino acid domain referred to as the Ets domain, which mediates sequence-specific DNA binding to a core DNA element GGAA/T.The Ets family member ERG has been linked to several neoplasms. […] More extensive studies of the effects of over-expression of ERG in prostate cells have recently been carried out and have shown that over-expression of ERG results in increased invasion. […] We will carry out a high throughout screen to identify inhibitors of the interaction between ERG and DNA using a fluorescence polarization (FP) assay with a His-tagged ERG Ets domain and fluorescently-labeled DNA probes to develop small molecule inhibitors of this interaction as probes to test this hypothesis and lay the groundwork for the development of targeted therapies against ERG. This is the confirmation against the cherry picks in theprimary screening assay. NIH Molecular Libraries Probe Production Network [MLPCN] NIH Chemical Genomics Center [NCGC] Grant: NS066464 PI Name: John Bushweller, University of Virgina
1.5 ul of protein solution (1 uM ERG domain in 300mM KCl, 50mM Tris-HCl, 1mM EDTA, 1mM DTT, pH 7.5); 20 nl Control plate and compound library plate; 1.5 ul mixture of 5 nM Fluorescein-DNA and 100nM Texas-615-DNA solution in same buffer as above solution; measure fluorescence polarization sequentially for fluorescein (Excitation = 480 nm, Emission = 535s, 535p nm) and Texas red (Excitation = 555 nm, Emission = 632s, 632p nm).

outcome, inactive:
CCOc1ccc(NC(=O)Cc2c(C(=O)O)n(C)c3ccccc23)cc1, CN(CC(=O)NC(=O)NC1CCCCC1)CC(=O)Nc1ccc(Cl)cc1, NC(=O)Nc1ccc(C(=O)OCC(=O)NC2CCCc3ccccc32)cc1 (stereo not given), Cc1ccccc1S(=O)(=O)N(CC(O)CN1C(=O)NC(C)(C)C1=O)c1ccccc1 (stereo not given), Cn1cc2c(=O)n(/N=C/c3ccccc3)cnc2n1, O=C(O)CN1C(=O)C(=O)N(Cc2ccc(C(F)(F)F)cc2)C1=O, Cn1cccc1C(=O)OCC(=O)Nc1ccc2[nH]c(=O)[nH]c2c1, CCC(C)NCCOc1ccc(C)cc1[N+](=O)[O-] (stereo not given), CC(C)n1c(SCc2ccccc2F)nc2c1c(=O)n(C)c(=O)n2C, CCc1ccc2c(c1)c(=O)c(C(=O)c1ccc(C)cc1)cn2CC(=O)Nc1ccccc1C, COc1ccc(C(=O)N2CCc3ccc(NC(=O)c4ccccn4)cc3C2)cc1F, CCN(CC(=O)Nc1ccc(N2CCOCC2)cc1)CC(=O)NC(C)(C)C, Cc1ccc(C)c(N(CC(=O)NCc2ccco2)C(=O)CNS(=O)(=O)c2ccc(F)cc2)c1, O=C(OCC(=O)N1CCN(c2ccccc2)CC1)c1cccc([N+](=O)[O-])c1, O=C(Nc1ccc(NS(=O)(=O)c2ccc([N+](=O)[O-])cc2)cc1)c1ccco1, Oc1ccccc1CN1CCCC(N2CCN(c3cccc(C(F)(F)F)c3)CC2)C1 (stereo not given), O=C(NNC(=O)c1sccc1-n1cccc1)Nc1ccccc1, CCOC(=O)c1c(NC(=O)C(C)Sc2cn(CCNC(=O)c3ccc(OC)c(OC)c3)c3ccccc23)sc2c1CCC2 (stereo not given), CC(=O)NCc1ccc(S(=O)(=O)N2CCN(c3ccccn3)CC2)cc1, CN(C(=O)COC(=O)c1cc(S(=O)(=O)N2CCOCC2)ccc1F)C1CCS(=O)(=O)C1 (stereo not given), Cn1c(SCc2nnc(-c3ccccc3)o2)nc2ccccc21, COc1cccc(OC)c1C(=O)Nn1c(-c2cccs2)nc2ccccc2c1=O, Cc1cc(C)c2nc(NC(=O)[C@@H](NC(=O)c3cccc(S(=O)(=O)N4CCOCC4)c3)C(C)C)sc2c1, S=C(NCCc1ccccc1)Nc1ccc(Cl)cc1Cl, CN(C)Cc1cc2ccccc2c2c1COC2, O=C(NCC1CCN(S(=O)(=O)c2ccccc2)CC1)Nc1ccc(F)cc1, O=C1/C(=C/c2cccs2)Sc2ccccc21, Cc1ccc(N(CC(=O)NC2CCCC2)C(=O)CNC(=O)c2cccs2)c(C)c1, COc1ccc(N(C(=O)c2snc(C(N)=O)c2N)C(C(=O)NCC2CCCO2)c2ccc3ncccc3c2)cc1OC (stereo not given), Cc1ccc(-c2[nH]c(-c3ccc(C(=O)O)cc3)nc2-c2ccccc2)cc1, Cc1ccccc1OCc1nc(-c2ccc(NC(=O)c3ccc4c(c3)OCO4)cc2)no1, CCOCCCNCC(=O)Nc1ccc(S(=O)(=O)NC(C)CC)cc1 (stereo not given), CC1CCN(C(=O)COC(=O)c2ccc(=O)n(Cc3ccccc3)n2)CC1, C=CCN1C(=O)c2ccc(C(=O)Nc3ccccn3)cc2C1=O, Cc1cccc(NC(=O)c2cc3ccccc3nc2C)c1, CC(=O)Nc1ccc(S(=O)(=O)N[C@@H](C)C(=O)N2CCN(C/C=C/c3ccccc3)CC2)cc1, COc1ccc(CN2CCC(C(=O)N3CCCC(C)C3)CC2)cc1OC (stereo not given), Cc1ccc(NS(=O)(=O)c2cc(Br)cnc2N)c(Cl)c1, CCOc1cc(S(=O)(=O)n2ccc(C)n2)ccc1Br, COc1ccc(NC(=O)C2CC(=O)n3c(nc4ccccc43)N2)cc1 (stereo not given), COc1ccc(OC)c(NC(=O)c2cccc(NC(=O)c3ccccc3)c2)c1, COc1ccc(CNCCC2(C(C)C)CCOC(C)(C)C2)cc1 (stereo not given), O=C(NCCCN1CCOCC1)c1ccc(CSc2ccc(Cl)cc2)cc1, O=C(CN1C(=O)CS/C1=C\c1nc(-c2ccc(Cl)cc2)cs1)Nc1cccnc1Cl, NCCNc1ccc2nnnn2n1, CCN(CC)S(=O)(=O)c1cccc(-c2nc3n(n2)Cc2ccccc2-3)c1, O=C(COc1ccc(-c2ccccc2)cc1)N1CCN(C(=O)c2cccs2)CC1, Cc1cc(/C=C(\C#N)C(=O)Nc2ccccc2)c(C)n1-c1ccc(C(=O)O)cc1, Cc1ccc(C=Nc2cccnc2N)cc1, CC(C)C1NC(=S)N(Cc2ccccc2)C1=O (stereo not given), Cc1nc2ccccc2c(=O)n1NC(=O)c1cccnc1Cl, COc1ccc(CCn2c(C)cc(C(=O)COC(=O)c3cnc(C)cn3)c2C)cc1, CCC(CC)COC(=O)C(C#N)c1nc2ccccc2nc1N1CCN(CC)CC1 (stereo not given), CCc1ccccc1N(CC(=O)NCc1ccco1)C(=O)CCC(=O)Nc1ccccn1, COc1ccc(NC(=O)CSCC(=O)N(C)Cc2cccc(OC)c2OC)cc1, CN(C)c1ccc2c3c(ccc(N(C)C)c13)C(=O)OC2, COc1ccc(NC(=S)NCc2ccc3c(c2)cc(C)n3C)cc1, Cc1cc2cc(CNC(=O)c3ccc(S(=O)(=O)N4CCCCC4)cc3)ccc2n1C, COc1cc(OC)c(N(C)S(=O)(=O)c2cccc(C(=O)NC(C)C3CC4CCC3C4)c2)cc1Cl (stereo not given), Nc1nc(Cl)c2ncn(C3OC(CO)C(O)C3O)c2n1 (stereo not given), CC(C)(C)c1ccc(OCC(=O)Nc2cccc(S(=O)(=O)NC3=NCCCCC3)c2)cc1, CCc1nc2ccccc2c(C(=O)NCc2ccccc2)c1C, COC(=O)c1cc(NC(=O)c2c(Cl)cnn2C)cc(C(=O)OC)c1, O=C(CC(c1ccccc1)c1cc(Cl)ccc1O)NCCCN1CCOCC1 (stereo not given), Cc1cccc(N2C(=O)CC(Cn3nc(C)cc3C)C2=O)c1 (stereo not given), CC1=CC(=O)C(C(C)C)=C/C1=C(\c1cc(C(C)C)c(OP(=O)(O)O)cc1C)c1ccccc1C(=O)O, Nc1c(C(=O)O)cnn1-c1ccccc1, OC(Cn1cnnc1)c1ccccc1 (stereo not given), COc1ccccc1NS(=O)(=O)c1cc(C(=O)N2CCCC2)ccc1C, COc1ccc(-c2nc3n(n2)C(c2ccccc2OC)C(C(=O)Nc2cccnc2)=C(C)N3)cc1 (stereo not given), COc1ccc2c(CCNC(=O)/C=C/c3ccc(OC)c(OC)c3)c[nH]c2c1, O=C(/C=C/c1ccc([N+](=O)[O-])cc1)NCc1ccco1, CC1(C)C2CCC1(CS(=O)(=O)N1CCC(C(N)=O)CC1)C(=O)C2 (stereo not given), CC(C)CNC(=O)CCc1nc(-c2ccccc2)no1, COc1ccc(N/C=C(\C(C)=O)c2ccc(OC)c(OC)c2)cc1OC, O=C(CNC(=S)N(CCCN1CCOCC1)Cc1cccs1)NC1CCCCC1, O=C(COc1ccc(F)cc1)Nc1nnc(-c2ccncc2)s1, COc1ccc(CCCC(=O)Nc2cc(C)ccc2OC)cc1, CCOC(=O)C1CCCN(C(=O)c2nn(-c3ccc(C)cc3)c(=O)n(C)c2=O)C1 (stereo not given), O=[N+]([O-])c1ccc(S(=O)(=O)N/N=C/c2ccsc2)cc1, O=C(Nc1ccc(N2CCOCC2)cc1)c1ccc2nc(-c3ccco3)c(-c3ccco3)nc2c1, CCn1c(=O)cc(OCC(=O)Nc2ccccc2C#N)c2ccccc21, CCOC(=O)C(=O)c1c(-c2ccccc2)nc2ccccn12, O=C(NCC(=O)N(c1ccccc1)C(C(=O)NC1CCCCC1)c1cccnc1)c1ccco1 (stereo not given), C[C@H](CO)N1C[C@H](C)[C@@H](CN(C)CC2CC2)Oc2c(NC(=O)C3CC3)cccc2C1=O, CCOc1ccccc1C1CC(c2ccc(Br)cc2)Nc2nc(N)nn21 (stereo not given), COc1ccc(/C=C/C(=O)Nc2c(C(=O)O)[nH]c3ccccc23)cc1OC, COc1ccc(-c2noc(Cn3c(=O)c4ccccc4n(CC(=O)Nc4cccc(C(F)(F)F)c4)c3=O)n2)cc1, COCCNC(=O)CSc1nc2ccccc2c(=O)n1-c1cccc(OC)c1, CCCCSc1cc(=O)n(-c2ccccc2)nc1C(=O)OCC, COc1c2c(c(CCC(=O)O)c3c1C=CC(C)(C)O3)OC(C)(C)C=C2, CC1Cc2ccccc2N1CC(=O)Nc1ccc2c(c1)OCO2 (stereo not given), CCC(C)NCCCOc1ccc(C)cc1OC (stereo not given), CCc1ccc(S(=O)(=O)NC2CC(C)(C)NC(C)(C)C2)cc1, Cc1cc2nc(-c3ccc[nH]c3=O)n(Cc3ccccc3F)c2cc1C, COc1ccc(OCCN2CCN(C(=O)c3ccc(OC(F)F)c(OC)c3)CC2)cc1, COc1ccc(C(=O)N(C)Cc2ccc(C)o2)cc1OC1CCN(C(C)C)CC1, COC(=O)C(CSCc1ccccc1)NC(=O)CSc1nc(N)cc(=O)[nH]1 (stereo not given), COc1ccc2cc(CO)c(Cl)nc2c1, Cc1cccc(-c2cnn(-c3cccc([N+](=O)[O-])c3)c2N)c1, CC(=O)Nc1ccc(SCC(=O)N(C)C2CCS(=O)(=O)C2)cc1 (stereo not given), CC(C)=CCOc1ccc2ccc(=O)oc2c1, CCOC(=O)COc1ccc(/C=C2/C(=O)NN(c3ccc(F)cc3)C2=O)cc1OC, Cc1ccc(-c2nnn(CC(=O)N(c3ccccc3)C(C(=O)NCC3CCCO3)c3ccc(F)cc3)n2)o1 (stereo not given), Cc1ccc(CNC(=O)COc2ccc(S(=O)(=O)N3CCCC3)cc2)cc1
